# Measurements from PubChem BioAssay (EPA / NIEHS).
# Activity calls are given as the source filed them. How the source made its calls: active means hit-call score of the fitted dose curve at least 0.9, where 1 is the maximum; inactive means score below 0.9.
# Experiment: CEETOX_H295R_CORTIC: CeeTox H295R High-throughput Steroidogenesis Assay for Corticosterone (CORTIC) (AID 2283437);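 further: corticosterone secreted into medium quantified by mass spectrometry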
# Settings: actives raise or lower the signal
# Experimental: CEETOX_H295R is a cell-based, multiplexed-readout assay that uses H295R, a human adrenal gland cell line, with measurements taken at 48 hours after chemical dosing in a 96-well plate.CEETOX_H295R_CORTIC is one of 23 assay component(s) measured or calculated from the CEETOX_H295R assay. It is designed to make measurements of hormone induction, a form of inducible reporter, as detected with absorbance signals by HPLC-MS-MS technology.Data from the assay component CEETOX_H295R_CORTIC was analyzed into 1 assay endpoint. This assay endpoint, CEETOX_H295R_CORTIC, was analyzed with bidirectional fitting relative to DMSO as the negative control and baseline of activity. Using a type of inducible reporter, gain or loss-of-signal activity using HPLC-MS-MS was used to understand synthesis of Corticosterone in H295R cell line at 48hr of chemical exposure. To generalize the intended target to other relatable targets, this assay endpoint is annotated to the steroid hormone intended target family, where the subfamily is glucocorticoids.
# Cell culture and media preparation procedures were conducted in accordance with OECD Test No. 456 guidelines, with minor modifications. H295R cells (ATCC CRL-2128) were expanded for 5 passages and frozen in batches in liquid nitrogen. Prior to the steroidogenesis assay, H295R cells were thawed and passed at least 4 times. The maximum passage was 10. Cells were maintained in a 1:1 mixture of DMEM/F12 supplemented with 5ml/L ITS+ Premix (BD Bioscience) and 12.5 ml/L Nu-Serum (BD Bioscience). After seeding cells into 96-well plates at 50-60% confluency, cells were allowed to adhere overnight. Prior to chemical testing, culture medium was replaced with 175 uL medium containing 10 uM forskolin to stimulate steroidogenesis for 48 hours. Following prestimulation, forskolin medium was replaced with medium containing test chemical solubilized in DMSO (ensuring a final concentration of 0.1% DMSO). Test chemicals were incubated for 48 hours, then the medium was removed and split into 2 vials containing approximately 75uL each, and stored at -80 C prior to hormone analysis. For steroid quantification, media samples were shipped to OpAns, LLC (Durham, NC) on dry ice, and samples were thawed to room temperature prior to liquid-liquid extraction. Steroid hormones were extracted from media samples using methyl tertbutyl ether (MTBE). An extra derivatization with dansyl chloride was included for estrogen (estrone and estradiol) detection only. Steroid hormones were separated by HPLC, eluted using a reverse phase C18 gradient with electrospray positive ionization, followed by quantification by tandem mass spectrometry (MS/MS). Data were acquired on a MassHunter Workstation Acquisition version B03.01 (Agilent Technologies, Inc.) and processed using MassHunter Quantitative Analysis for QQQ. Accuracy was determined for each hormone analyte from 3 standards to determine upper and lower limits of quantification (ULOQ and LLOQ, respectively) using a 7-point standard curve. Precision and accuracy of the extraction and quantification methods were calculated as the percent relative standard deviation (%RSD) of the spiked standards and percent spiked standard recovered, respectively. […] Test medium was removed following chemical exposure, and cell viability was evaluated in the same wells by MTT. MTT procedures were as follows: after removal of test medium, 500 uL of 0.5 mg/ml of 3-[4,5-dimethylthiazol-2-y]2,5-diphenyltetrazoliumbromide solution was added to the cells. Following a 4-hour incubation at 37 C and 5% CO2 to allow formazan-crystal formation, the MTT solution was removed and blue formazan salt crystals were solubilized using 500uL anhydrous isopropanol with shaking for 20 minutes. Absorbance was read at 570 and 650nm using a Packard Fusion microplate reader. Background correction of absorbance units was used to determine percent change relative to controls. […]
Compound,outcome,AC50
C[C@]12CC[C@H]3C(=CCc4cc(O)ccc43)[C@@H]1CCC2=O,inactive,–
OCCC(O)CO (stereo unspecified),inactive,–
CC1CCCCC1,inactive,–
N#Cc1ccccc1O,inactive,–
CCn1c2ccccc2c2ccccc21,inactive,–
Oc1ccc2c(c1)CCC2,inactive,–
O=c1[nH]cccc1O,inactive,–
Cc1cc(O)c(C(C)(C)C)cc1C(C)(C)C,inactive,–
CCN(CC)c1ccc(N=Nc2ccccc2)cc1,inactive,–
CCOCOCC,inactive,–
CCN(CC)c1ccc(C=O)cc1,inactive,–
CCCCCCCCCCCCC[N+](C)(C)Cc1ccccc1,inactive,–
Nc1cccnc1N,inactive,–
CN1CN(C)CN(C)C1,inactive,–
Cc1cccc(C)n1,inactive,–
O=C(c1ccccc1)c1ccc(Cl)cc1,inactive,–
CCCCC(CC)COC(=O)c1ccc(N(C)C)cc1 (stereo unspecified),inactive,–
O=C1c2ccccc2C(=O)c2c(Cl)cccc21,inactive,–
CSc1ccc(O)cc1C,–,37.6 µM (active)
CCCCCCCCCc1ccc(OCCO)cc1,inactive,–
O=C1C=CC(=O)N1c1ccccc1,inactive,–
